PubChem BioAssay AID624133 (Broad Institute, 2012)
In all, about 1,600 compounds went through this assay and about 1,300 (81%) were called active. No rule for the calls is given here. So high a share suggests a set chosen from earlier hits. Not all results are given here. Measured potencies and affinities stand elsewhere.

Experiment: non-specific 3'UTR reporter inhibition in Clone20-Shn3RL – cell-based, Renilla luciferase, cherry-picked, counter-screen for Shn3 inhibitor project, dose response (AID 624133);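 also: 0% = neutral control wells and -100% = positive control wells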
Conditions: Clone20-Shn3RL cells, Renilla luciferase luminescence, 24 h; at 35 µM (top of the series) unless noted

Which activity change, negative = inhibition does the source give for `C=CCn1c(C)cc(C2=NNC(=NCC)SC2)c1C` here?
The activity change, negative = inhibition was -16.7%.

With `NC(=O)NC(CC(=O)NCCc1ccccn1)c1ccccc1Cl` (stereo unspecified) as the compound, how does the activity change, negative = inhibition read?
Its activity change, negative = inhibition is -110%.

Which activity change, negative = inhibition does the source give for `S=c1[nH]nc(COc2cccc3ccccc23)n1Cc1ccccc1` here?
The activity change, negative = inhibition was -87.5%.

With `CC(C)(C)C(=O)Nc1ccc(NC(=O)c2ccco2)nc1` as the compound, how does the activity change, negative = inhibition read?
The activity change, negative = inhibition was 8.33%.

Which activity change, negative = inhibition does the source give for `CCOC(=O)C1=C(C)N(CCCC(=O)O)C(=O)NC1c1ccc2ccccc2c1` (stereo unspecified) here?
The activity change, negative = inhibition was -30%.

For `Cc1ccc(C(=O)N2CCN(C)CC2)cc1S(=O)(=O)N1CCCCCC1`, which activity change, negative = inhibition is on record?
The activity change, negative = inhibition was 65.3%.

For `CCN(CC)C(=S)Sc1c(-c2ccccc2)c2cc(Cl)ccc2[nH]c1=O`, which activity change, negative = inhibition is on record?
Its activity change, negative = inhibition is 16.7%.

With `CC(C)(C)C(=O)Nc1cc2nn(-c3ccccc3)nc2cc1Cl` as the compound, how does the activity change, negative = inhibition read?
Its activity change, negative = inhibition is 52.1%.

With `COc1ccc(OC)c(NC(=O)COC(=O)c2c3c(nc4ccccc24)CCCC3)c1` as the compound, how does the activity change, negative = inhibition read?
Its activity change, negative = inhibition is 40%.

Which activity change, negative = inhibition does the source give for `COc1cc(Nc2nc(-c3ccccc3)c3cc(C)ccc3n2)cc(OC)c1OC` here?
Its activity change, negative = inhibition is 16.7%.

For `Cc1ccc(S(=O)(=O)N2CCC3(CC2)OCCN3S(=O)(=O)c2c(C)cc(C)cc2C)cc1`, which activity change, negative = inhibition is on record?
Its activity change, negative = inhibition is -13.6%.

Which activity change, negative = inhibition does the source give for `O=C(CSc1nc2[nH]ncc2c(=O)[nH]1)Nc1ccccc1C(F)(F)F` here?
Its activity change, negative = inhibition is -108%.

For `Cc1csc(=O)n1CCC(=O)N(C)Cc1c(F)cccc1Cl`, which activity change, negative = inhibition is on record?
Its activity change, negative = inhibition is 75%.

For `CN(C)c1ncnc2c1C(c1ccccc1)C(C)(C)O2` (stereo unspecified), which activity change, negative = inhibition is on record?
The activity change, negative = inhibition was -22.2%.

With `O=C(OCc1ccccc1)N(CCCCN(CCCNCc1ccccc1)C(=O)OCc1ccccc1)CCCNCc1ccccc1` as the compound, how does the activity change, negative = inhibition read?
The activity change, negative = inhibition was 20%.

Which activity change, negative = inhibition does the source give for `COc1ccc(-c2noc(CCCCC(=O)N3CCN(c4cc(C)ccc4C)CC3)n2)cc1` here?
The activity change, negative = inhibition was -30%.

Which activity change, negative = inhibition does the source give for `C=CC[C@H](CC(=O)N(CCO)Cc1ccccc1)C(=O)NC[C@H](OC(=O)[C@@H](CC=C)Cc1ccc(F)cc1)c1ccccc1` here?
Its activity change, negative = inhibition is -75%.

With `CCS(=O)(=O)c1ccc2oc(SCC(=O)N3CCCCC3)nc2c1` as the compound, how does the activity change, negative = inhibition read?
The activity change, negative = inhibition was 35%.

With `CSc1nc(N2CCN(Cc3ccc4c(c3)OCO4)CC2)c2ccccc2n1` as the compound, how does the activity change, negative = inhibition read?
The activity change, negative = inhibition was -16.7%.

With `Cc1ccc(NC(=O)c2oc3ccccc3c2COC(C)C)cc1S(=O)(=O)N1CCOCC1` as the compound, how does the activity change, negative = inhibition read?
Its activity change, negative = inhibition is 25%.

For `Cc1ccc(CNC(=O)CSc2c3c(nc4ccc(Cl)cc24)CCCC3)o1`, which activity change, negative = inhibition is on record?
The activity change, negative = inhibition was 106%.

With `O=C(CSc1nc2c(c(=O)n1-c1ccc(Br)cc1)SCC2)NCc1ccco1` as the compound, how does the activity change, negative = inhibition read?
Its activity change, negative = inhibition is 29.2%.

Which activity change, negative = inhibition does the source give for `CC(C)c1c(O)c2c(n(-c3ccccc3)c1=O)CCCC2` here?
The activity change, negative = inhibition was -21.1%.

Which activity change, negative = inhibition does the source give for `O=C(Nc1cccc(S(=O)(=O)NC2=NCCC2)c1)C1CC(=O)N(c2ccc3c(c2)OCCO3)C1` (stereo unspecified) here?
Its activity change, negative = inhibition is -66.7%.

With `C[C@@H]1CC=C[C@H]2[C@H]1C(=O)N(Cc1ccccc1)[C@H]2c1cccc([N+](=O)[O-])c1` as the compound, how does the activity change, negative = inhibition read?
The activity change, negative = inhibition was 162%.

For `COc1cc(NC(=O)c2cc3c(Cl)nc4ccccc4c3s2)cc(OC)c1OC`, which activity change, negative = inhibition is on record?
Its activity change, negative = inhibition is 60%.

For `O=C(Nc1ccc(Cl)c(Cl)c1)c1cccc(S(=O)(=O)NCc2cccnc2)c1`, which activity change, negative = inhibition is on record?
The activity change, negative = inhibition was -10%.

Which activity change, negative = inhibition does the source give for `Cc1ccc(NC(=O)C2CCC(C(C)(C)C)CC2)cc1S(=O)(=O)N1CCOCC1` (stereo unspecified) here?
Its activity change, negative = inhibition is -100%.

Which activity change, negative = inhibition does the source give for `O=C(NNc1ccccc1)C(=O)NNS(=O)(=O)c1ccc(CCCl)cc1` here?
The activity change, negative = inhibition was 90%.

Which activity change, negative = inhibition does the source give for `CCCc1nc2c(=O)n(C)c(=O)nc-2n(C)n1` here?
Its activity change, negative = inhibition is 71.8%.

Which activity change, negative = inhibition does the source give for `COc1ccc(CNC(=O)C(C)n2ccc3cc(S(=O)(=O)N4CCCCCC4)ccc32)cc1` (stereo unspecified) here?
The activity change, negative = inhibition was 12.2%.
